Source: PubChem BioAssay
Sm TGR inh: inhibitors of Schistosoma mansoni thioredoxin glutathione reductase | purified TGR, DTNB reduction, TNB absorbance 405 nm | 360,000 compounds, 3% hits | AID 485364 | Potency, µM (top dose mostly 114 µM), inactives show at the top dose activity change, negative = inhibition, hits mostly inhibitors | Q962Y6; further: on the % scale 0 is the no-effect control and ±100 the full control effect; nearly all actives have a fitted effect of over 60% in size
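TGR 20 nM + NADPH 100 uM (dispensed conc.), cpd preinc 15 min RT; start with NADPH (500 uM addition) then DTNB (15 mM addition). Kinetic TNB absorbance, 405 nm filter. Four-parameter Hill fit across titration.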
Pf growth 48h: inhibits P. falciparum growth in the first generation, 48 h; 310,000 compounds, 5.9% hits; Potency, µM (top dose mostly 28.7 µM), for inactives: at the highest dose activity change, negative = inhibition, most hits filed as inhibitors; P. falciparum luciferase growth in erythrocytes, 48 h; further: on the % scale 0 is the no-effect control and ±100 the full control effect
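Erythrocytes infected with P. falciparum carrying an integrated firefly luciferase reporter (2% hematocrit, 0.1% parasitemia final) were exposed to compounds in RPMI 1640 with 0.5% Albumax at 37 C, 5% CO2. Growth inhibition was scored as reduced luminescence.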
Pf growth 96h: P. falciparum growth inhibition at 96 hours; 320,000 compounds, 6.9% hits; AID 504834; P. falciparum luciferase reporter growth, 96 h; Potency, µM (doses to about 28.7 µM), inactives show at the top dose activity change, negative = inhibition, most hits filed as inhibitors; further: on the % scale 0 is the no-effect control and ±100 the full control effect
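Compounds incubated with erythrocytes infected by luciferase-expressing P. falciparum (2% hematocrit, 0.05% parasitemia final) for 96 hours, 37 C in 5% CO2. Growth inhibition scored as decreased luciferase luminescence.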
SARS PLpro yeast: SARS-CoV PLP inhibition in yeast | S. cerevisiae expressing SARS-CoV PLpro, growth rescue | Potency, µM (top dose mostly 32.9 µM), for the others: at the top dose activity, positive = growth rescue, most hits filed as activators | 330,000 compounds, 0.19% hits; calls by dose curve; further: 0% is about no effect; nearly all actives have a fitted effect of over 55% in size
Starred values were filed as active, the others as inactive; ? = inconclusive; . = not tested or not shown; ! = not active in a repeat. The list is not random: actives were taken first. Their share in the collection is about 12%. Unless noted, the call rests on the fitted dose curve; in most records, active means well fitted curve in the direction sought with a large enough effect; inconclusive means small, poorly fitted or top-dose-only effect, or another doubt; inactive means no such curve, though single readings can be large; an effect the other way counts as inactive or inconclusive. Potency means the concentration at half of the fitted maximal effect.

SMILES	Sm TGR inh	Pf growth 48h	Pf growth 96h	SARS PLpro yeast
C[C@]12CCC(O)CC1CCC1C2CC[C@]2(C)C(c3cc(C(F)(F)F)n[nH]3)CCC12 (stereo partly drawn)	-7.8%	-14.3%	2.9%	-6.7%
COc1cc(NC(=S)NC(=O)c2cc(C)cc(C)c2)ccc1NC(=O)c1cccs1	-15.6%	?	2.94µM*	-9.8%
Cc1[nH]n(-c2ccccc2)c(=O)c1/C=N/NC(=O)c1cccc([N+](=O)[O-])c1	11.5%	30.3%	?	6.8%
Cc1cc(Nc2ccc(Cl)cc2)nc(NCc2ccccc2)n1	0.0%	0.928µM*	0.522µM*	-10.0%
Cc1onc(-c2ccccc2Cl)c1C(=O)N1CCCC1	3.9%	18.4%	-17.0%	13.8%
Oc1ccc(/C=N\Nc2cc(N3CCOCC3)nc(N3CCOCC3)n2)c(O)c1	-10.9%	?	?	8.8%
O=C(NN=C1CCCCC1)c1ccccc1-n1cccc1	-9.9%	9.8%	12.0%	-1.7%
Cc1nc(Nc2ccccc2)[nH]c(=O)c1CCC(C)C	4.4%	?	.	-7.3%
CCC1Nc2ncnc(N3CCCCC3)c2N(Cc2ccccc2)C1=O (stereo not drawn)	-16.9%	?	?	-22.8%
Cc1cccc2cc(C#N)c(NCCNC(=S)NCCCN3CCOCC3)nc12	-30.2%	10.4µM*	-16.8%	-0.5%
O=C(CCl)N(C/C=C/c1ccccc1)c1ccc2c(c1)OCCO2	7.08µM*	?	?	-7.5%
CCOC(=O)c1[nH]c2c(c1Cc1ccccc1)C(=O)CC(c1ccc(OC)cc1)C2 (stereo not drawn)	4.3%	.	.	.
CCN(CC)CCNC(C(=O)OCCC(C)C)c1ccccc1 (stereo not drawn)	.	16.9µM*	13.5µM*	.
O=C(NCc1ccccc1Cl)c1ccc2c(c1)N(Cc1ccccc1)CCS2	4.9%	.	.	.
COc1cc(OC)c2c(-c3cccc(-c4ccc(F)c(Cl)c4)c3)cc(=O)oc2c1	.	.	.	4.0%
CN(C(=O)CSc1nc2ncccc2o1)c1ccc(F)cc1	4.4%	.	.	.
Cc1ccc2nc3ccc(N4CCCC4)nn3c(=O)c2c1	-12.0%	171.3%	4.65µM*	-7.9%
CC(=O)c1cccc(Oc2cc(NN3CCCCC3)c([N+](=O)[O-])cc2[N+](=O)[O-])c1	4.8%	-9.2%	11.7µM*	12.2%
CC1=C(C#N)C(c2ccccc2)C2=C(N1)c1ccccc1C2=O (stereo not drawn)	3.1%	?	14.7µM*	-13.8%
CC(C)CNC(=O)CSc1ccc(S(=O)(=O)N(C)C2CCCCC2)cn1	0.8%	9.28µM*	-13.4%	-4.1%
CCOC(=O)c1[nH]c2c(c1-c1ccccc1)C(=O)CC(c1ccc(OCC)cc1)C2 (stereo not drawn)	-0.2%	1.3%	10.4µM*	11.7%
O=C(CCN1C(=O)/C(=C/c2ccc(F)cc2)SC1=S)NC1CCS(=O)(=O)C1 (stereo not drawn)	8.8%	-13.9%	?	-4.0%
COc1cc(-c2nc3cc(C)ccn3c2NC2CCCCC2)ccc1-c1ccc(C(C)=O)cc1	2.4%	5.22µM*	10.4µM*	-13.0%
COc1ccc(NS(=O)(=O)c2cc(NC(=O)C3CCCO3)ccc2N2CCCCC2)cc1 (stereo not drawn)	9.1%	5.22µM*	?	-2.3%
Cc1cc(=O)[nH]c(N2CCCC2)n1	0.0%	-4.3%	11.7µM*	-0.4%
SMILES	Sm TGR inh	Pf growth 48h	Pf growth 96h	SARS PLpro yeast
CC(=O)N1CCN(S(=O)(=O)c2cccc(C(=O)OCc3ccc(C(C)(C)C)cc3)c2)CC1	-0.7%	11.7µM*	9.28µM*	-0.8%
CC(C)(C)c1ccccc1OCCOCCNCc1ccccc1	0.5%	8.28µM*	23.0%	-12.9%
Cc1cccc(N2CC(C(=O)NCc3ccco3)CC2=O)c1C (stereo not drawn)	?	-14.8%	-14.3%	-0.1%
Cc1ccc(S(=O)(=O)N2CCC(C(=O)Nc3ccccc3N3CCCCC3)CC2)cc1	-5.3%	7.38µM*	12.9%	1.8%
Cn1c(=O)[nH]c2nnc(-c3ccc(Cl)c(Cl)c3)nc2c1=O	0.4%	?	1.65µM*	0.5%
CCc1ccc(NC(=O)CCC(=O)N2CCSc3ccccc32)cc1	-1.8%	-3.9%	-12.3%	-7.4%
CC(=O)NN1C(=O)/C(=C/c2ccc(Br)o2)SC1=S	25.1µM*	.	-2.5%	23.8%
CC1CCN(C(=O)CSc2nc(-c3ccccc3)no2)CC1	2.1%	.	.	.
COc1ccc(NC(=O)c2cc3nc(-c4ccc(C)c(C)c4)cc(C(F)(F)F)n3n2)cc1	-1.5%	.	.	.
COc1ccc(S(=O)(=O)N2CCCCCC2)cc1NC(=O)CN1C(=O)NC(C)(c2ccccc2)C1=O (stereo not drawn)	35.5µM*	9.28µM*	4.15µM*	2.0%
CC1=C(/C=C/C(C)=C/C=C/C(C)=C/CO)C(C)(C)CCC1	.	?	10.7µM*	.
COc1ccc(C(=O)NC2CCSc3ccccc32)cc1S(=O)(=O)N1CCOCC1 (stereo not drawn)	4.8%	11.7µM*	?	-1.7%
Cc1ccc(C)c(N2CCN(CCCNC(=O)c3nnc(Cc4ccc(F)cc4Cl)o3)CC2)c1	-1.4%	.	.	.
COc1ccc(C2(N3CCN(c4cccc(C)c4C)CC3)C(=O)c3ccccc3C2=O)cc1	-22.0%	.	.	.
Cc1c(NC(=O)Nc2ccc(C(C)(C)C)cc2)c(=O)n(-c2ccccc2)n1C	1.0%	5.5%	3.9%	-0.6%
O=C(O)c1ccc2c(c1)C(=O)N([C@]1(C(=O)O)C[C@H]1c1ccccc1)C2=O	0.4%	?	15.9%	-0.3%
Clc1ccc(OCCn2c(-c3ccco3)nc3ccccc32)cc1	?	.	11.7µM*	-29.3%
Cc1ccccc1CNC(=O)C1CCN(c2nnc(-n3c(C)ccc3C)s2)CC1	-29.3%	.	.	.
O=C(N1CCN(c2ccccc2)CC1)C12CC3CC(CC(C3)C1)C2	0.0%	?	?	-31.9%
CCCC(=O)Nc1nc(-c2ccc3c(c2)CCN3S(C)(=O)=O)cs1	-12.4%	-19.3%	-58.7%	-10.5%
O=C(COc1ccccc1)OCc1cc(-c2ccco2)on1	-17.0%	39.0%	36.3%	-4.5%
O=C(Oc1oc(-c2ccco2)nc1C=Nc1ccccc1)c1ccoc1	1.41µM*	42.3%	.	2.5%
CCN1CCCC1CNC(=S)Nc1ccc(C(C)=O)cc1 (stereo not drawn)	6.1%	14.7µM*	-23.5%	0.1%
COc1ccc(OCc2nnc(SCC(=O)Nc3ccccc3F)o2)cc1	-7.7%	9.8%	3.9%	-3.6%
COc1ccc(S(=O)(=O)N2CCC(C(=O)Nc3ccccc3N3CCCC3)CC2)cc1OC	-16.5%	?	11.7µM*	1.1%
SMILES	Sm TGR inh	Pf growth 48h	Pf growth 96h	SARS PLpro yeast
O/N=C/c1ccc2ccccc2n1	-3.4%	150.9%	105.9%	-3.0%
C[n+]1cccc(C2C(C#N)=C(N)Oc3c2ccc2ccccc32)c1 (stereo not drawn)	39.8µM*	0.294µM*	?	3.6%
CCOc1ncccc1C(=O)Nc1c(C)n(C)n(-c2ccccc2)c1=O	-7.2%	-3.8%	25.4%	8.3%
CC(C)Sc1ccccc1C(=O)Nc1ccc2c(c1)n(C)c(=O)n2C	2.4%	?	?	1.2%
COc1ccccc1CNC(=O)c1[nH]c(C)c(C(C)=O)c1C	-9.8%	-39.1%	?	1.7%
CCC12C(=O)C(CC)(C(c3ccccc3)=C1c1ccccc1)[C@@H]1C(=O)N(c3ccc(C)cc3)C(=O)C12 (stereo partly drawn)	1.3%	?	?	7.0%
